# ATXN2 expr inh – Primary qHTS for Inhibitors of ATXN expression; HEK-293 ATXN2-luciferase reporter, luminescence, 24 h; Potency, µM (top dose mostly 57 µM), for the others: at the top dose activity change, negative = inhibition, hits mostly inhibitors; 360,000 compounds, 0.72% hits; note: % is set by controls: 0 for no effect and ±100 for the full control effect; nearly all actives have a fitted effect of over 55% in size
#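 qHTS (up to 57 uM final) was run with 24 h compound exposure of reporter cells at 37 °C. Each well was multiplexed: SteadyGlo luminescence measured ATXN2-luciferase expression after a fluorogenic Gly-Phe-AFC viability readout (25 uM final).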
# TGFb inhibitor – qHTS for Inhibitors of TGF-b. HepG2 CAGA-GFP TGF-b/SMAD3 reporter, GFP fluorescence, 18 h; TGF-beta stimulated, 500 pg/mL final. Potency, µM (doses to about 46.1 µM), for the others: at the top dose activity, negative = inhibition, actives largely listed as inhibitors. 410,000 compounds, 1.2% hits. AID 588855, 2011; note: % is set by controls: 0 for no effect and ±100 for the full control effect; nearly all actives have a fitted effect of over 65% in size
#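 Per well, imaged GFP fluorescence of HEPG2 CAGA-GFP cells gives the signal; cells get compound, then TGF-beta (500 pg/mL final), 18 h at 37 degrees C; %Activity versus -TGF-beta and +DMSO controls.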
# HepG2 tox-1 – qHTS for Inhibitors of TGF-b: Cytotox Counterscreen | HepG2 CAGA-GFP viability, ATP luminescence, 18 h | 410,000 compounds, 0.76% hits | AID 588856, 2011 | Potency, µM (highest dose often 46.1 µM), inactives show at the highest dose activity change, negative = cytotoxicity, usual class: cytotoxic
#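 CellTiter-Glo luminescence gave cytotoxicity after 18 hours at 37 degrees C. The cells were HepG2 CAGA-GFP in 1% FBS DMEM, stimulated with 500 pg/mL TGF-beta after compound addition. %Activity was normalised to no-cell wells (complete cell-killing) and DMSO (no toxicity), and curves were fitted and classified.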
# KB-3-1 cytotox – qHTS assay for MDR1-selective chemotherapeutics: Primary screen using the parental adenocarcinoma cell KB-3-1. KB-3-1 viability, CellTiter-Glo ATP luminescence, 72 h. 400,000 compounds, 1.4% hits. Potency, µM (series often up to 46.1 µM), most hits filed as cytotoxic. AID 1347075, 2019; note: % is set by controls: 0 for no effect and ±100 for the full control effect; nearly all actives have a fitted effect of over 60% in size
#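 KB-3-1 cells, DMEM (no phenol red) + 10% FBS; compound by pin transfer, 72 h, 37 °C. Readout: CellTiter-Glo luminescence after 10 min. Data normalized, curve-fitted.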
# KB-V1 cytotox – qHTS assay for MDR1-selective chemotherapeutics: Primary screen using the drug-selected MDR subline cells KB-V1; KB-V1 MDR cells viability, CellTiter-Glo, 72 h; Potency, µM (series often up to 46.1 µM), hits mostly cytotoxic; 400,000 compounds, 3.4% hits; note: % is set by controls: 0 for no effect and ±100 for the full control effect; nearly all actives have a fitted effect of over 60% in size
#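 In this primary screen, KB-V1 cells overexpressing P-gp are incubated with library compounds (lowest to highest concentration) for 72 h at 37 degrees C before a luminescent ATP viability read.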
# S2 tox – Viability Counterscreen for Primary qHTS for Inhibitors of ATXN expression; S2 cells (HEK-293 line with an ATXN2-luciferase reporter) viability, CellTiter-Fluor protease fluorescence, 24 h; Potency, µM (highest dose often 56.7 µM), hits mostly cytotoxic; 400,000 compounds, 0.49% hits; AID 651635, 2014; note: nearly all actives have a fitted effect of over 40% in size
# TGFb confirm – qHTS for Inhibitors of TGF-b: Confirmation of Cherry Picks; shares compounds with TGFb inhibitor; HepG2 CAGA-GFP TGF-b reporter, GFP fluorescence, 18 h; cells stimulated with TGF-beta, 500 pg/mL; Potency, µM (titrated, usually from 46.1 µM), inactives show top-dose activity, negative = inhibition, actives largely listed as inhibitors; 1,600 compounds, 63% hits; AID 720534, 2013; note: % is set by controls: 0 for no effect and ±100 for the full control effect; nearly all actives have a fitted effect of over 65% in size
# HepG2 tox-2 – qHTS for Inhibitors of TGF-b: Cytotox Counterscreen for Cherry Picks | shares compounds with TGFb inhibitor | HepG2 CAGA-GFP viability, ATP luminescence, 18 h; cells stimulated with TGF-beta, 500 pg/mL | Potency, µM (titrated, usually from 46.1 µM), without a hit: at the highest dose activity, negative = cytotoxicity, hits mostly inhibitors | 1,600 compounds, 27% hits; note: % is set by controls: 0 for no effect and ±100 for the full control effect; nearly all actives have a fitted effect of over 70% in size
# CCL64 TGFb inh – qHTS for Inhibitors of TGF-b: CCL64 Cells Orthogonal Assay for Cherry Picks | shares compounds with TGFb inhibitor | CCL64 CAGA-GFP reporter, TGF-b stimulated, GFP fluorescence, 18 h | Potency, µM (series often up to 46.1 µM), for the others: at the highest dose activity, negative = inhibition, hits mostly inhibitors | 1,600 compounds, 41% hits; note: nearly all actives have a fitted effect of over 65% in size
# COP TGFb inh – qHTS for Inhibitors of TGF-b: Hit Validation in HepG2 Cells using COP promoter | shares compounds with TGFb inhibitor | HepG2 COP-GFP TGF-b reporter, GFP fluorescence, 18 h; cells stimulated by added recombinant TGF-beta | Potency, µM (top dose mostly 46.1 µM), inactives show at the top dose activity, negative = inhibition, hits mostly inhibitors | 1,600 compounds, 3% hits | AID 720537, 2013; note: nearly all actives have a fitted effect of over 70% in size
# An asterisk follows results filed as active; i = inactive; ? = inconclusive; / = no result given. In the library only some 5.9% were active in any assay of this set; here they are far more common. Calls come from the whole dose curve; as a rule, active = well fitted curve in the direction sought with a large enough effect; inconclusive = small, poorly fitted or top-dose-only effect, or another doubt; inactive = no such curve, though single readings can be large; an effect the other way counts as inactive or inconclusive. Potency is the fitted concentration of half-maximal effect.
SMILES,ATXN2 expr inh,TGFb inhibitor,HepG2 tox-1,KB-3-1 cytotox,KB-V1 cytotox,S2 tox,TGFb confirm,HepG2 tox-2,CCL64 TGFb inh,COP TGFb inh
CCC(C(=O)Nc1ccc(C(C)=O)cc1)n1c(C)c2cnn(-c3ccccc3)c(=O)c2c1C (stereo not drawn),-1%,-24%,-22%,i,i,i,/,/,/,/
O=S(=O)(c1ccccc1F)N1CCN(Cc2cc3c(cc2Br)OCCO3)CC1,-16%,13µM*,0%,i,21µM*,i,?,-21%,?,-4%
Cc1nc(N2N=C3/C(=C/c4ccc(F)cc4)CCCC3C2c2ccc(F)cc2)sc1C(=O)N(C)C (stereo not drawn),?,13µM*,-15%,?,21µM*,/,23µM*,?,?,30%
COc1ccc(NS(=O)(=O)c2ccc(OC)c(N(C)S(=O)(=O)c3ccc(Cl)cc3)c2)cc1,?,10µM*,-26%,i,?,?,7.3µM*,?,?,37%
COc1ccc(CNC(=O)[C@@H]2CCCN2C(=O)[C@@H]2Cc3ccccc3CN2C(=O)OC(C)(C)C)cc1,1%,11µM*,-7%,i,i,i,13µM*,-17%,12%,-6%
COc1ccc(CNC(=O)[C@@H]2CC=C[C@@H]3CCN(Cc4ccc(Cl)c(Cl)c4)C(=O)[C@@H]32)cc1,?,16µM*,-13%,?,?,?,21µM*,?,?,30%
CCN(CC)C(=O)c1sc2c(c1C)c(=O)n(CCc1ccccc1)c(=O)n2Cc1cc(C)ccc1C,9%,-3%,0%,i,i,i,/,/,/,/
O=C(CNC(=O)Cc1ccccc1)NCc1cccs1,7%,-3%,4%,i,i,i,/,/,/,/
CN1CCN(Cc2cc(COCc3ccccc3)c3cccnc3c2O)CC1,4µM*,4.5µM*,-30%,?,?,?,-18%,?,7.3µM*,5%
O=C(CC1CCCCC1)Nc1ccccc1-c1ccccc1,/,-7%,-23%,i,i,i,/,/,/,/
CC(C)n1ncc2c(C(=O)N3CCN(Cc4ccc(Cl)s4)CC3)cc(C3CC3)nc21,-9%,10µM*,-1%,?,8.2µM*,?,?,-29%,?,-9%
COc1ccc(-c2cc3ncc(-c4ccccc4)c(N)n3n2)cc1,53%,?,-49%,i,?,i,/,/,/,/
O=[N+]([O-])c1ccc(NS(=O)(=O)c2ccc(Cl)c(Cl)c2)cc1,?,10µM*,-9%,?,?,?,10µM*,7.3µM*,?,82%
COc1ccc(CNc2cccc3[nH]c(C(F)(F)F)nc23)cc1OC,/,5.6µM*,-31%,i,i,/,?,-4%,-21%,-9%
COc1ccc(N2CCN(C(=O)c3cc4ccc5cccnc5c4[nH]3)CC2)cc1,/,-12%,-4%,/,/,/,/,/,/,/
CCn1c(=O)c(C(=O)CN2CCN(S(=O)(=O)c3cc(C)ccc3C)CC2)c(N)n(Cc2ccccc2)c1=O,-23%,11µM*,-14%,i,?,i,12µM*,?,12µM*,66%
COc1ccccc1NC(=O)Cn1nc2c3cc(F)ccc3n(Cc3cccc(C)c3)cc-2c1=O,7%,-9%,0%,i,i,i,/,/,/,/
Cc1cccc(CNC(=O)c2cnn(-c3nccc(-c4ccccc4C(F)(F)F)n3)c2C)n1,/,/,/,/,/,i,/,/,/,/
O=C(OC(C(=O)Nc1cc(Cl)cc(Cl)c1)c1ccccc1)C1=COCCO1 (stereo not drawn),-12%,16µM*,-14%,i,?,?,?,?,18µM*,43%
O=C(CSc1ncccn1)N1CCN(C(=O)CSc2ncccn2)CC1,13%,0%,-10%,i,i,i,/,/,/,/
COc1cc(-c2noc(C3CCCN(C(=O)c4c(F)cccc4F)C3)n2)cc(OC)c1OC (stereo not drawn),-10%,-3%,-26%,i,i,i,/,/,/,/
Cc1ccccc1OCC(=O)Nc1ccc2nc(SCC(=O)N3CCc4ccccc43)sc2c1,3%,1%,-8%,i,i,i,/,/,/,/
